Source: PubChem BioAssay (several laboratories)
In the library only some 7% were active in any assay of this set; here they are far more common.
GRIN3A LBD mod: modulators (binders) of human NR3A ligand-binding domain; NR3A LBD differential scanning fluorimetry, Tm shift; 0% = protein alone, 100% = glycine-bound protein; actives 2.5% (n = 340,000); Tm shift relative to glycine control, % at 25 µM;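 active = melting temperature shift of at least 10% of the positive control shift, at one fixed dose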
ADAM10 inh: inhibits human ADAM10. O14672. recombinant ADAM10, EDANS/DABCYL FRET peptide cleavage, 3 h. inhibition, % at 7 µM. actives 0.62% (n = 370,000);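 active = inhibition above a per-campaign cutoff equal to the mean of compounds falling between control-based bounds plus 3 SD, cut at about 20% in these data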
rCAG RNA binder: r(CAG) repeat RNA binding. TO-PRO-1 dye displacement fluorescence. inhibition, % at 3 µM. actives 1.3% (n = 370,000);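 active = inhibition above the plate cutoff, the mean of all test compounds on that plate plus 3 SD, cut at about 35% in these data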;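 also: higher means more dye released from RNA so lower well fluorescence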
KLK7 zymogen act: activators of human kallikrein-7 zymogen; purified proKLK7, EDANS-DABCYL substrate fluorescence; 100% is mature enzyme control, 0% vehicle; activation, % at 7 µM; actives 0.9% (n = 370,000); AID 652039;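 active = activation above the mean of all tested compounds plus 3 SD, computed per campaign excluding outliers beyond control limits, cut at about 13% in these data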
Target sequence (P49862 whole entry, looked up): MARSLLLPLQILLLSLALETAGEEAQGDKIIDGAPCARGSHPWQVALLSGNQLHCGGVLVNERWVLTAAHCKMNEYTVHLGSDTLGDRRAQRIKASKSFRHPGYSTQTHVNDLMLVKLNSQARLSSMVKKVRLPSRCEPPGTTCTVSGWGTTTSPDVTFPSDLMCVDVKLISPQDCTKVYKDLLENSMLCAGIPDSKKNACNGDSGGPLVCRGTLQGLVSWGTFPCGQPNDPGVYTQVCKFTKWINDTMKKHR
AHR activator: activators of human aryl hydrocarbon receptor | actives 2.5% (n = 320,000) | AHR-responsive luciferase reporter cells, luminescence | activation, % at 5 µM; in the data active = activation above about 47%
ADAM17 inh: inhibits human ADAM17; P78536; recombinant ADAM17, EDANS/DABCYL FRET peptide cleavage; inhibition, % at 6.95 µM; actives 0.83% (n = 370,000); AID 720648;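 active = inhibition above the mean of compounds lying between control limits plus 3 SD, set per campaign, cut at about 8.5% in these data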
Hits are given with their value.

O=C(CN(c1cccc([N+](=O)[O-])c1)S(=O)(=O)c1ccccc1)NCc1cccnc1 was read as GRIN3A LBD mod inactive, ADAM10 inh inactive, rCAG RNA binder inactive, KLK7 zymogen act inactive, AHR activator inactive and ADAM17 inh inactive.
CCCCN1CN2Cc3ccccc3C2CS1(=O)=O (configuration not stated) was read as ADAM10 inh inactive, rCAG RNA binder inactive, KLK7 zymogen act inactive and ADAM17 inh inactive.
Screening CCOc1ccccc1NC(=O)NCc1ccccc1 returned GRIN3A LBD mod inactive, ADAM10 inh inactive, rCAG RNA binder inactive, KLK7 zymogen act inactive, AHR activator inactive and ADAM17 inh inactive.
`Clc1ccc(-c2cc(-c3nnc4sc(Cc5cccs5)nn34)[nH]n2)cc1` gave ADAM10 inh inactive, rCAG RNA binder inactive, KLK7 zymogen act inactive and ADAM17 inh inactive.
Screening CCc1c(-c2cccc(OC)c2)ncn1Cc1cccc(-c2ccccc2)c1 returned ADAM10 inh inactive, rCAG RNA binder inactive, KLK7 zymogen act inactive and ADAM17 inh inactive.
For COc1ccc(N2CCN(CCCNC(=O)Cn3c(=O)c4cccn4c4cccnc43)CC2)c(OC)c1 the results were ADAM10 inh inactive and ADAM17 inh inactive.
For O=C(Nc1ccc(Cl)c(NC(=O)c2cccs2)c1)c1ccco1 the results were GRIN3A LBD mod inactive, ADAM10 inh inactive, rCAG RNA binder inactive, KLK7 zymogen act inactive, AHR activator 75 and ADAM17 inh inactive.
Screening Cc1ccc(NC(=O)C2Oc3ccccc3OC2C)cc1 (configuration not stated) returned GRIN3A LBD mod inactive, ADAM10 inh inactive, rCAG RNA binder inactive, KLK7 zymogen act inactive, AHR activator 50.7 and ADAM17 inh inactive.
Screening COc1cc(/C=N/n2cnnc2)ccc1OCCOc1ccccc1 returned GRIN3A LBD mod inactive, ADAM10 inh inactive, rCAG RNA binder inactive, KLK7 zymogen act inactive, AHR activator inactive and ADAM17 inh inactive.
CCCc1nc2ccccc2c(=O)n1CCc1ccccc1 was read as GRIN3A LBD mod inactive, ADAM10 inh inactive, rCAG RNA binder inactive, KLK7 zymogen act inactive, AHR activator inactive and ADAM17 inh inactive.
`Cc1ccc2c(c1)[C@H]1[C@H](CO2)[C@H](c2ccccc2)[C@]2(C)C(=O)Nc3ccc(Cl)cc3C(=O)N12` gave GRIN3A LBD mod inactive, ADAM10 inh 29, rCAG RNA binder inactive, KLK7 zymogen act inactive, AHR activator inactive and ADAM17 inh 11.
O=C(CN1C(=O)NC(c2ccccc2)(c2ccccc2)C1=O)NCc1ccccc1 was read as GRIN3A LBD mod inactive, ADAM10 inh inactive, rCAG RNA binder inactive, KLK7 zymogen act inactive, AHR activator inactive and ADAM17 inh inactive.
`CN(/N=C/c1c[nH]c2ccccc12)c1cnn(-c2ccc(F)c(Cl)c2)c(=O)c1Cl` gave GRIN3A LBD mod 259, ADAM10 inh inactive, rCAG RNA binder inactive, KLK7 zymogen act inactive, AHR activator inactive and ADAM17 inh inactive.
For COc1cc(OC)cc(C(=O)NCCN2C(=O)C3C4C=CC(C4)C3C2=O)c1 (configuration not stated) the results were ADAM10 inh inactive, rCAG RNA binder inactive, KLK7 zymogen act inactive and ADAM17 inh inactive.
Screening Nc1nc(-c2c[nH]c3ccccc23)cs1 returned GRIN3A LBD mod inactive, ADAM10 inh inactive, rCAG RNA binder inactive, KLK7 zymogen act inactive, AHR activator 58 and ADAM17 inh inactive.
For Cc1ccc2cc(CN(CCN(C)C)C(=O)Nc3ccc(Cl)cc3)c(=O)[nH]c2c1 the results were GRIN3A LBD mod 11, ADAM10 inh inactive, rCAG RNA binder inactive, KLK7 zymogen act inactive, AHR activator inactive and ADAM17 inh inactive.
COc1cc(NC(=O)c2ccco2)c(C(=O)OCC(=O)c2c[nH]c3ccccc23)cc1OC was read as GRIN3A LBD mod 14, ADAM10 inh inactive, rCAG RNA binder inactive, KLK7 zymogen act inactive, AHR activator 55 and ADAM17 inh inactive.
Cc1cc(NC(=O)c2c([N+](=O)[O-])c(C)nn2C)no1 was read as GRIN3A LBD mod inactive, ADAM10 inh inactive, rCAG RNA binder inactive, KLK7 zymogen act inactive, AHR activator 70 and ADAM17 inh inactive.
Screening O=C(NC(=O)c1ccccc1)Nc1cccc(S(=O)(=O)N2CCCCC2)c1 returned GRIN3A LBD mod inactive, ADAM10 inh inactive, rCAG RNA binder inactive, KLK7 zymogen act inactive, AHR activator inactive and ADAM17 inh inactive.
`O=C(Nc1ccc(-c2csc(-c3ccccc3)n2)cc1)c1ccccc1` gave GRIN3A LBD mod 13, ADAM10 inh inactive, rCAG RNA binder inactive, KLK7 zymogen act inactive, AHR activator inactive and ADAM17 inh inactive.
Screening O=C(CO/N=C1\CCCc2nonc21)Nc1ccc(Br)cc1 returned GRIN3A LBD mod inactive, ADAM10 inh inactive, rCAG RNA binder inactive, KLK7 zymogen act inactive, AHR activator 78 and ADAM17 inh inactive.
For O=C(O)/C=C/C(=O)Nc1ccc(OC(F)(F)F)cc1Br the results were GRIN3A LBD mod inactive, ADAM10 inh inactive, rCAG RNA binder inactive, KLK7 zymogen act inactive, AHR activator inactive and ADAM17 inh inactive.
`CCOC(=O)c1cccc(NC(=O)CN(C)S(=O)(=O)c2ccc(Br)s2)c1` gave ADAM10 inh inactive, rCAG RNA binder inactive, KLK7 zymogen act inactive and ADAM17 inh inactive.
Screening O=C(NCCCN1CCOCC1)c1cn(-c2ccccc2)nc1-c1ccc(Br)cc1 returned GRIN3A LBD mod inactive, ADAM10 inh inactive, rCAG RNA binder inactive, KLK7 zymogen act inactive, AHR activator inactive and ADAM17 inh inactive.
For CC(Sc1ncnc2ccccc12)C(=O)Nc1ccc2c(c1)OCO2 (configuration not stated) the results were GRIN3A LBD mod inactive, ADAM10 inh inactive, rCAG RNA binder inactive, KLK7 zymogen act inactive, AHR activator 51 and ADAM17 inh inactive.
For C[C@H]1[C@@H](OC(=O)NCCc2c[nH]c3ccccc23)CC[C@@]23CCCN2C(=O)CCC[C@@H]13 the results were ADAM10 inh inactive and ADAM17 inh inactive.
O=C(NNC(=O)c1cc2ccccc2cc1O)Nc1ccc(Br)cc1 was read as GRIN3A LBD mod 19.4, ADAM10 inh inactive, rCAG RNA binder inactive, KLK7 zymogen act inactive, AHR activator inactive and ADAM17 inh inactive.
N#CCSc1ncccc1-c1nc2ccccc2[nH]1 was read as GRIN3A LBD mod inactive, ADAM10 inh inactive, rCAG RNA binder inactive, KLK7 zymogen act inactive, AHR activator 73 and ADAM17 inh inactive.
For O=C(Nc1ccccc1F)Nc1cc(S(=O)(=O)N2CCOCC2)ccc1N1CCCC1 the results were GRIN3A LBD mod inactive, ADAM10 inh inactive, rCAG RNA binder inactive, KLK7 zymogen act inactive, AHR activator inactive and ADAM17 inh inactive.
Nc1nc(Nc2ccccc2)nc(NCc2ccccc2)c1[N+](=O)[O-] was read as GRIN3A LBD mod inactive, ADAM10 inh inactive, rCAG RNA binder inactive, KLK7 zymogen act inactive, AHR activator inactive and ADAM17 inh inactive.
For CN(C)S(=O)(=O)c1ccc(C(=O)Nc2nnc(SCc3cccc4ccccc34)s2)cc1 the results were GRIN3A LBD mod 26.1, ADAM10 inh inactive, rCAG RNA binder inactive, KLK7 zymogen act inactive, AHR activator inactive and ADAM17 inh inactive.
